In PubChem BioAssay (NCI) one finds growth data, which are given here for 13 compounds.

Holding throughout (assay): NCI-60 one-dose screen, 48 h (100 = growth as untreated, 0 = no growth, -100 = all killed)
Holding throughout (settings): 10 µM unless noted

Experiment [1] has as its system DU-145 prostate.
Experiment [2] has as its system K-562 leukemia.
The subject of experiment [3] is MALME-3M melanoma.
Experiment [4] relates to MDA-MB-231 breast.
Experiment [5] has as its system RXF 393 renal.
In experiment [6] the test system is SF-268 CNS.
The subject of experiment [7] is SF-295 CNS.
Experiment [8] has as its system SF-539 CNS.
The subject of experiment [9] is UACC-257 melanoma.
In experiment [10] the test system is M14 melanoma.

SMILES strings stand for the structures. The panel holds about 83,000 compounds, 20% with a hit somewhere; the sample as a whole holds those more often.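 Interpretation: 100, growth as untreated; towards 0, rising growth inhibition; 0, no net growth; 0 to -100, cell death. Compounds scoring below 10 were considered active.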 A number with no mark means an inactive call. Calls of active or inactive are those of the source.

Take `COc1ccc2c(c1)sc1nc(-c3ccc(Br)cc3)cn12`: the growth in [1] is 115%; in experiment [2], 90.9%; in [3], 109%; in [4] it was 89.6%; in experiment [5] it was 109%; in experiment [6], 118%. The growth is 89.2% in [7], 105% in experiment [8], 101% in experiment [9] and 103% in experiment [10].
As for `Cc1cc2c(cc1C)[n+](Cc1ccc3ccccc3c1)cn2Cc1ccc2ccccc2c1`, the growth in [1] is -89.5% (active); in experiment [2] it was -57.3% (active); in experiment [3], -78.7% (active); in experiment [4], -75.7% (active); in experiment [5], -87% (active); in experiment [6] it was -81.2% (active). Further, the growth in experiment [7] is -80.9% (active); in [8], -93.2% (active); in [9], -55.6% (active); in [10], -78.8% (active).
Consider `COc1cnc2c(c1)C(=O)c1c-2n(CCCN2CCCC2)c(=O)c2cc(F)ccc12`, for which the growth in experiment [1] was -1.81% (active); in [2] it was -45.1% (active); in experiment [3] it was -71.9% (active); in experiment [4], 23%; in experiment [5] it was -81% (active); in [6] it was 12.1%. Further, the growth is -20.4% (active) in [7], -39.3% (active) in [8], -12.2% (active) in experiment [9] and 2.05% (active) in experiment [10].
Take `Cc1onc(-c2ccccc2Cl)c1C(=O)N[C@@H]1C(=O)N2[C@@H]1SC(C)(C)[C@@H]2C(=O)O`: the growth in [1] is 123%; in [2], 91.6%; in [3], 94.2%; in experiment [4] it was 113%; in experiment [5] it was 115%; in [6], 110%. In addition, the growth in [7] is 104%; in experiment [8], 112%; in [9], 108%; in [10] it was 98.2%.
As to `COC(=O)[C@H](Cc1cn(C)cn1)NC(=O)[C@H](C)NC(=O)Nc1cc(C(F)(F)F)cc(C(F)(F)F)c1`, the growth in experiment [1] was -80.3% [100 µM] (active); in experiment [2], -26.6% [100 µM] (active); in experiment [3], -81.3% [100 µM] (active); in experiment [4], -76.4% [100 µM] (active); in experiment [5] it was -83.1% [100 µM] (active); in experiment [6] it was -77% [100 µM] (active). Also, the growth was -82.2% [100 µM] (active) in experiment [7], -95.1% [100 µM] (active) in experiment [8], -92.9% [100 µM] (active) in experiment [9] and -85.2% [100 µM] (active) in experiment [10].
`COc1ccc(OC)c(CCn2cncc2-c2c[nH]c3cc(Br)ccc23)c1`: the growth in experiment [1] was 63.3%; in experiment [2], 7.3% (active); in [3], 37.7%; in experiment [4] it was 48.7%; in experiment [5], 51.9%; in experiment [6], 45.6%. For the same compound, the growth in experiment [7] was 18.4%; in experiment [8], 56.3%; in experiment [9] it was 29.9%; in experiment [10], 26.4%.
As to `COc1cc(/C=C/C(=O)C(C(=O)/C=C/c2ccc(OC(=O)CCNc3nnc(C)s3)c(OC)c2)C(=O)CCNc2nnc(C)s2)ccc1OC(=O)CCNc1nnc(C)s1`, the growth in [1] is -14.5% (active); in experiment [2] it was -11.8% (active); in [3], -29.7% (active); in [4] it was -4.77% (active); in experiment [5] it was -70.2% (active); in experiment [6], 19.8%. Also, the growth in experiment [7] was 2.23% (active); in experiment [8], -15.8% (active); in [9] it was 46.5%; in experiment [10], -2.91% (active).
On to `Cc1cc(=O)[nH]c(/C(=N/Nc2ccccc2)C(=O)c2ccc(Cl)cc2)n1`, for which the growth in experiment [1] was 105%; in [2] it was 52.7%; in [3] it was 114%; in experiment [4], 102%; in experiment [5] it was 28.5%; in experiment [6] it was 117%. In addition, the growth in experiment [7] is 75.7%; in experiment [8], 92.3%; in experiment [9], 103%; in [10], 97.1%.
Regarding `CCOC(=O)c1sc(NC(=O)COc2cccc(/C=C3\Cc4ccc(Cl)cc4C3=O)c2)nc1C`, the growth in experiment [1] was 117%; in experiment [2] it was 89.9%; in experiment [3], 138%; in [4] it was 81.1%; in [5] it was 131%; in experiment [6], 116%. Moreover, the growth was 125% in [7], 107% in [8], 110% in experiment [9] and 110% in experiment [10].
Take `COc1cc(/C=C2\CN(C)CC3=C2Nc2nc(SC)[nH]c(=O)c2C3c2cc(OC)c(OC)c(OC)c2)cc(OC)c1OC` (stereo not given): the growth was 7.76% (active) in [1]; 8.74% (active) in experiment [2]; 81.2% in [3]; 37.6% in [4]; 69.7% in experiment [5]; 37.4% in experiment [6]. Also, the growth in [7] was 63.8%; in experiment [8], 34.8%; in experiment [9], 53.9%; in experiment [10] it was 24.3%.
Regarding `O=CN1N=C(c2ccc(Nc3ccnc4cc(Cl)ccc34)cc2)CC1c1ccc(Cl)cc1` (stereo not given), the growth in experiment [1] was 10%; in experiment [2], 9.53% (active); in [3], 34.5%; in [4], 31.2%; in experiment [5] it was 17.5%; in experiment [6] it was 34.9%. The growth in experiment [7] is -1.08% (active); in [8], -0.113% (active); in [9] it was 77.7%; in [10] it was 39.3%.
Consider `NC(=NCCCCCCN=C(N)/N=C(\N)Nc1ccc(Cl)cc1)/N=C(\N)Nc1ccc(Cl)cc1`, for which the growth was 33.2% in experiment [1]; 8.11% (active) in experiment [2]; 26.7% in [3]; 0.0954% (active) in [4]; 1.06% (active) in [5]; 20.8% in experiment [6]. Also, the growth in experiment [7] was -9.13% (active); in experiment [8] it was 0.167% (active); in experiment [9] it was 33.7%; in experiment [10], 22.6%.
Regarding `COP(=O)(OC)C(c1ccc(O)cc1)(c1ccc(O)cc1)c1ccc(O)cc1`, the growth in experiment [1] is 105%; in experiment [2] it was 90.6%; in experiment [3], 127%; in experiment [4], 93.7%; in experiment [5] it was 67.2%; in experiment [6] it was 106%. In addition, the growth is 82.7% in [7], 107% in [8], 100% in experiment [9] and 86% in experiment [10].
